Most compounds without a hit are left out; they make up all but 6% or so of the library.
DRD3 antagonist – antagonists of human D3 dopamine receptor. P35462. D3R cells, DiscoveRx beta-arrestin luminescence, antagonist mode; hits give low values. max response, negative = inhibition, %. 360,000 tested, 2.5% active. AID 652054; in the data active = max response below about -50%; inconclusive = no clear call, values can overlap the other calls
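Cells plated overnight at 1500 cells/well, then exposed to library compounds with dopamine controls for 90 minutes at 37 degrees C. DiscoveRx reagent added for 30–60 minutes at room temperature; luminescence read, quantitative HTS format.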
D1 agonist – human D1 receptor agonism; activation, % at 2 µM; 360,000 tested, 1% active; HEK293 T-REx D1 cells, calcium flux, agonist mode; P21728; AID 504660; in the data active = activation above about 30%
Target sequence (P21728 whole entry, looked up): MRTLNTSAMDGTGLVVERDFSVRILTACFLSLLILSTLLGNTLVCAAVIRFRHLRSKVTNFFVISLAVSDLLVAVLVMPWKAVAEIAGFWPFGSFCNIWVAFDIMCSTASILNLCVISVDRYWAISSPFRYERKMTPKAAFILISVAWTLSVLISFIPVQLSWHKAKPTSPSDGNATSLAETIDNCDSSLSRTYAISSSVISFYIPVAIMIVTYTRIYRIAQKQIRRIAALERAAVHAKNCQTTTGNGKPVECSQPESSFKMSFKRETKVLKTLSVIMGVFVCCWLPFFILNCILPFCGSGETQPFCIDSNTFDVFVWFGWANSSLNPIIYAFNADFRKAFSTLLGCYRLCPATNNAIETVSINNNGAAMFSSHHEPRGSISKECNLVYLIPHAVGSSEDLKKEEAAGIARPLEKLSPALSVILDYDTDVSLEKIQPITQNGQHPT
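Tetracycline-induced HEK293 TREx D1 cells, force-coupled to calcium signalling, were dye-loaded with a no-wash calcium kit. Compound was pin-added after a 10 s baseline. Fluorescence was read kinetically at 1 cycle/s for 180 s, with calcium rises flagged as agonism.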
D1 antagonist – antagonists of human D1 dopamine receptor | P21728 | HEK293 TREx D1 cells, calcium flux, dopamine EC80; hits give low values | activity change, negative = inhibition, % at 10 µM | 360,000 tested, 3.2% active | AID 504652; in the data active = activity change below about -30%
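Using tetracycline-induced force-coupled D1 Hek293 cells and a calcium dye, signals were followed for 180 s after compound, then for 180 s after EC80 dopamine, to detect inhibitors.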
BCR signal inh – blocks chronic active B-cell receptor signaling. Potency, µM (series often up to 46.1 µM), most hits filed as inhibitors. 340,000 tested, 0.05% active. ABC-DLBCL IkBa-CBG/CBR reporter, luminescence ratio, 4 h. AID 493014; active = well fitted inhibition curve with a large enough effect in the signal ratio, with a control signal flat, not every such curve was filed as active; inconclusive = small, poorly fitted or top-dose-only effect, or effect the other way, or a change in a side signal; the % refers to the signal ratio
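TMD8 human ABC-DLBCL cells with doxycycline-inducible IκBα–green luciferase fusion and unfused red luciferase, in 0.5% FBS medium; compounds up to 46 uM, 4 h at 37C. Green/red luminescence ratio, filter-overlap corrected, fitted to concentration-response curves.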
D1 PAM – potentiators of human D1 dopamine receptor; P21728; 360,000 tested, 0.036% active; potentiation, % at 10 µM; HEK293 TREx D1 cells, calcium flux, dopamine EC20 potentiation; in the data active = potentiation above about 30%
DRD3 agonist – agonists of human D3 dopamine receptor; 410,000 tested, 0.58% active; P35462; max activation, %; D3R DiscoveRx beta-arrestin cells, luminescence, 90 min; in the data active = max activation above about 30%
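Agonist mode: compounds and dopamine controls were applied to plated cells for 90 min at 37 degrees C after an overnight attachment at 1500 cells/well. Luminescent read-out followed 30 - 60 minutes at room temperature with DiscoveRx detection reagent.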
Hits are given with their value; i = inactive; ? = inconclusive; nt = not tested or not shown.

SMILES	DRD3 antagonist	D1 agonist	D1 antagonist	BCR signal inh	D1 PAM	DRD3 agonist
O=C1N(Cc2cccc(Cl)c2)C[C@@H]2C[C@@H](c3cccc4ncccc34)N3CCC[C@@]123	i	i	-35	?	i	i
CCOC(=O)c1ccccc1NC(=O)CSc1nnnn1C1CCCCC1	-77.1	i	i	?	i	i
Cc1c(CNCCc2ccc(Cl)cc2)c(C(=O)O)c(C)n1Cc1ccccc1	i	i	i	?	i	i
CC1=CN2C(=N)/C(=C/c3ccco3)C(=O)N=C2S1	-60	i	i	?	i	i
Cc1ccc(CNC(=O)c2ccc3c(=O)n(CCCN4CCCC4=O)c(=S)[nH]c3c2)cc1	i	i	i	?	i	i
COc1ccc(Cl)cc1NC(=O)Nc1cccc([N+](=O)[O-])c1C	-76	i	-64	i	i	i
Cc1cc2cc(CNC(=O)Cc3ccc([N+](=O)[O-])cc3)ccc2n1C	i	i	-31	i	i	i
COc1ccc(CNCCC(c2ccc(OC(C)C)cc2)c2ccccc2OC)cc1OC (configuration not stated)	?	i	i	?	i	i
COc1ccc(/C=C/C(=O)OCC(=O)Nc2ccc3[nH]c(=O)[nH]c3c2)cc1OC	i	i	-32	i	i	i
Cc1ccc(CCNC(=O)c2cc3sccc3n2Cc2ccc(C)cc2)cc1	nt	i	i	nt	i	i
COc1cc(/C=N/N=C2/C(=O)Nc3ccccc32)cc(OC)c1O	-83.7	i	i	i	i	i
Cc1ccc(S(=O)(=O)NCc2ccc3c(c2)OCO3)cc1C	?	i	i	i	i	i
O=C1C(CO)C(CO)C(CO)C1CO (configuration not stated)	i	nt	nt	nt	nt	38.7
CN(C)c1ccc(C(=O)Nc2sc(Nc3ccccc3)nc2C(N)=O)cc1	nt	i	i	nt	i	i
CCOc1cc(OCC)cc(C(=O)N2CCC[C@H]2C(=O)N2CCC[C@H]2C(=O)N[C@H](C)c2ccccc2)c1	i	nt	nt	nt	nt	i
CCn1c(-c2ccc(F)cc2)n[nH]c1=S	-88	i	i	i	i	i
COc1ccc(CNCCC(c2ccc(OC(C)C)cc2)c2ccccc2OC)cc1 (configuration not stated)	i	35	i	?	i	i
COc1ccc(-c2ccc3oc(-c4ccc(OC)cc4)c(C#CCO)c3c2)cc1	i	nt	nt	nt	nt	57.6
CC(=O)NNc1ncnc2c1cnn2-c1ccc(C)c(Cl)c1	i	i	i	i	i	i
CN1C(=O)C2(SCC(=O)N2c2ccc(Cl)cc2)c2ccccc21 (configuration not stated)	nt	i	i	?	i	i
CCCN1C=CC(=CC=C(C#N)C#N)C=C1	i	129	i	i	i	i
COc1ccc(NC(=O)CSc2nc(-c3ccc(OC)cc3)cc(=O)[nH]2)cc1	nt	57	i	nt	i	i
CC(C)Cc1ccc(S(=O)(=O)Nc2cc3c(cc2N2CCOCC2)n(C)c(=O)c(=O)n3C)cc1	nt	i	i	nt	i	i
Cc1ccccc1NC(=O)c1cc2c(-c3ccccc3)nn(-c3ccccc3)c2s1	nt	i	i	nt	i	i
COc1ccc(NC(=O)CSc2nc3sc(C)cc3c(=O)n2C)cc1	i	i	-34	?	i	i
SMILES	DRD3 antagonist	D1 agonist	D1 antagonist	BCR signal inh	D1 PAM	DRD3 agonist
O=S(=O)(Cc1cc(-c2ccc(Cl)cc2)no1)c1ccccc1	i	i	i	?	i	i
FCCCOc1ccc(/C=N/OCc2c(Cl)cccc2Cl)cc1	-64.7	i	i	i	i	i
O=C(NC1(C(F)(F)F)C(=O)Nc2c1c(=O)[nH]c(=O)n2CCc1ccccc1)c1ccc(Cl)cc1 (configuration not stated)	nt	i	i	i	i	i
Cc1ccccc1Nc1sc(C(=O)c2ccc3c(c2)OCO3)c(N)c1S(=O)(=O)c1ccccc1	nt	i	i	nt	i	i
Cc1cc(C)cc(-n2c(SCC(=O)NCc3ccc4c(c3)OCO4)nc3ccccc3c2=O)c1	i	i	-37	i	i	i
Oc1ccc(Br)cc1/C=N/n1c(C2CCCCC2)n[nH]c1=S	i	37	i	i	i	i
COc1cccc(CNC[C@H]2O[C@@H](n3ccc(N)nc3=O)[C@H](O)[C@@H]2O)c1OCc1ccc(F)cc1Cl	i	nt	nt	nt	nt	i
COC(=O)C1=C(C)N(Cc2ccccc2)C(=O)N[C@H]1c1cccc(C(F)(F)F)c1	i	i	i	i	i	i
CCOc1ccc(NC(=O)N2CCOc3ccccc32)cc1	nt	i	i	nt	i	i
Cc1noc(C)c1COc1ccccc1C(=O)NCCc1ccc(S(N)(=O)=O)cc1	i	i	-34	i	i	i
CC1/C(=N/O)C(CN(C)C)C2CC1C2(C)C (configuration not stated)	-69	i	i	i	i	i
Cc1nc(C)c(-c2csc(Nc3ccc(F)cc3)n2)s1	i	i	-37.5	?	i	i
CN(Cc1ccccc1)C(=O)c1csc(COCCO)n1	i	nt	nt	nt	nt	i
CCN1CCN(C(CCc2ccccc2)C(=O)NC2CCCCC2)CC1 (configuration not stated)	-73	nt	nt	nt	nt	i
C=CCn1c(-c2cccs2)nc2ccccc21	i	i	-52	i	i	i
CC1CCc2c(sc3nnn(Cc4ccc(F)cc4)c(=O)c23)C1 (configuration not stated)	nt	i	-44.5	nt	i	i
CCN(CC)C(=O)c1cccc(NC(=O)c2ccc3c(=O)n4c(nc3c2)CCC4)c1	i	i	-40	i	i	i
CCc1cnc2c(c1SCC(=O)Nc1ccc(C(=O)OC)cc1)c(=O)n(C)c(=O)n2C	nt	i	nt	i	i	i
CCOc1ccc(C(C)=O)cc1CSc1nnnn1-c1ccc(O)cc1	i	i	i	i	i	i
O=C1C(=O)c2cccnc2-c2ncccc21	-87.1	nt	nt	nt	nt	i
CC1Cc2ccccc2N1S(=O)(=O)c1nnc(NC(=O)c2ccccc2Br)s1 (configuration not stated)	nt	i	i	nt	i	i
CCOc1ccc(NC(=O)COC(=O)c2c[nH]c3ccccc23)cc1	i	nt	nt	nt	nt	i
N#Cc1cc2c(nc1SCC(=O)Nc1sc3c(c1C#N)CCC3)CCC2	i	i	-42	i	i	i
Cc1cc(NC(=O)Cc2c(F)cccc2Cl)no1	i	i	-30.4	i	i	i
CCc1ccc(/C=C2\Oc3c(ccc(O)c3CN3CCN(CCO)CC3)C2=O)cc1	i	64	i	?	i	i
SMILES	DRD3 antagonist	D1 agonist	D1 antagonist	BCR signal inh	D1 PAM	DRD3 agonist
CN(C)CCNS(=O)(=O)c1ccc(N2CCN(c3ccc(F)cc3)CC2)c([N+](=O)[O-])c1	i	59	-49	?	i	i
O=C(CN1CCCCC1)Nc1nc(-c2ccc(Cl)cc2)cs1	i	i	-53	i	i	i
N#CC1=C(N)OC2=C(C(=O)CCC2)C1c1ccc(OC(=O)N2CCOCC2)cc1 (configuration not stated)	-80	i	i	i	i	i
COc1ccc(CNC(=O)Cn2c(=O)n3nc(-c4ccc(OC)cc4)nc3c3ccccc32)cc1	nt	i	nt	i	i	i
Cc1c(C(=O)NCc2ccc(Cl)cc2)sc2nc3n(c(=O)c12)CCCCC3	nt	i	i	nt	i	i
N#C/C(=N\Nc1cccc([N+](=O)[O-])c1)C(=O)c1ccc(Br)cc1	?	i	-34	i	i	i
